Results filed as inconclusive are left out. Entries that show only a call come without a potency. Active and inactive are the calls of the source. Calls follow the shape of the dose curve; as a rule, active = well fitted activation curve with a large enough effect in the signal ratio in the repeat runs, with a control signal flat (not every such curve was filed as active); inconclusive = weak or mixed curves; inactive = flat fitted curve, though single readings scatter; the % refers to the signal ratio.
Potency is read from the fitted curve at half-maximal effect.

This experiment can be described thus: qHTS assay for small molecule activators of the heat shock response signaling pathway (AID 743210).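 As to activation: HeLa cells with beta-lactamase reporter driven by heat shock elements.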 As to conditions: HeLa HSE-bla reporter, beta-lactamase ratio, 5 h; series mostly up to 62.6 µM. In outline:
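In HSE-bla HeLa cells, 5 h compound incubation (37 C) precedes addition of LiveBLAzer B/G substrate; after 2.5 h at room temperature, fluorescence intensity indicates reporter induction.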
On the technique in general: In qHTS, concentration-response curves come from the screen itself.
As to `CCCSP(=O)(OCC)SCCC`, the Potency entry is “inactive”.
Under `COc1cccc2c1C(=O)c1c(O)c3c(c(O)c1C2=O)C[C@@](O)(C(=O)CO)CC3OC1CC(N2CCOC(OC)C2)C(O)C(C)O1` (some centres undefined) stands “inactive”; under `CC(Cc1ccc(C(C)(C)C)cc1)CN1C[C@@H](C)O[C@@H](C)C1` (some centres undefined), “inactive”; under `c1ccc2cc3c(cc2c1)-c1cccc2cccc-3c12`, 5.21 µM (active).
Under `CCN(CC)c1c([N+](=O)[O-])cc(C(F)(F)F)c(N)c1[N+](=O)[O-]` stands “inactive”.
Under `Nc1ccc(Sc2ccc(N)cc2)cc1` stands “inactive”; under `O=C(O)C1C2CCC(O2)C1C(=O)O` (centres undefined), “inactive”; under `O=C(CCCN1CCC2(CC1)C(=O)NCN2c1ccccc1)c1ccc(F)cc1`, “inactive”.
Regarding `Cc1c(Cl)c(=O)oc2cc(OP(=O)(OCCCl)OCCCl)ccc12`, the Potency entry is “inactive”.
Turning to `CC(c1ccc(O)cc1)c1ccc(O)cc1`, the Potency entry is “inactive”.
Under `COc1cc(C=O)cc2c1[C@H](COC(N)=O)[C@]1(OC(C)=O)ON2C[C@H]2[C@@H]1N2C(C)=O` stands “inactive”; under `COP(=O)(OC)SCn1c(=O)oc2cc(Cl)cnc21`, “inactive”; under `O=C(O)COc1nc(Cl)c(Cl)cc1Cl`, “inactive”.
For the molecule `CS(=O)(=O)c1ccc(C(=O)C2C(=O)CCCC2=O)c([N+](=O)[O-])c1`, the Potency result was “inactive”.
